TRb-SRC2 inh – qHTS for Inhibitors of the Interaction of Thyroid Hormone Receptor and Steroid Receptor Coregulator 2. Thyroid hormone receptor beta (Homo sapiens), P10828. TRbeta-SRC2 peptide binding, fluorescence polarization; receptor liganded with 1 µM T3. Potency, µM (titrated, usually from 106 µM), inactives show at the highest dose activity change, negative = inhibition, usual class: inhibitors. 280,000 compounds, 0.065% hits;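 note: plate controls were bound peptide for no effect and peptide without receptor for full effect; nearly all actives have a fitted effect of over 50% in size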
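Binding of a 20-amino-acid Texas Red SRC2 peptide (20 nM) to TRb ligand-binding domain (0.6 uM) with agonist T3 at 1 uM was followed by fluorescence polarization after a 5 hr room-temperature incubation.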
Tau ThT inhib – qHTS for Inhibitors of Tau Fibril Formation, Thioflavin T Binding; Microtubule-associated protein tau (Homo sapiens), P10636; Potency, µM (top dose mostly 57.4 µM), for the others: at the highest dose activity, negative = inhibition, hits mostly inhibitors; 270,000 compounds, 2.1% hits; recombinant tau K18 P301L, heparin-induced fibrillization, ThT fluorescence; AID 1460, 2008; note: nearly all actives have a fitted effect of over 55% in size
Target sequence (P10636 561-689 P618L limits assumed): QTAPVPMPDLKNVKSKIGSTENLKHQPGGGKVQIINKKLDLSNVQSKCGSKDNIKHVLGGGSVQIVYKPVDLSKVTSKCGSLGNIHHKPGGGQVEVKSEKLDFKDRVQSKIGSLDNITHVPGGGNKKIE
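Fibril formation assay: tau K18 P301L at 15 uM with trace Alexa 594 label, heparin inducer 20 uM, pH 7 sodium acetate buffer, 37 C for 6 hr; endpoint ThT signal.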
Tau fibril FP – qHTS for Inhibitors of Tau Fibril Formation, Fluorescence Polarization | 280,000 compounds, 0.39% hits | Potency, µM (highest dose often 57.7 µM), without a hit: top-dose activity, negative = inhibition, hits mostly inhibitors | K18 P301L tau heparin fibrillization, Alexa594 FP, 6 h; note: nearly all actives have a fitted effect of over 55% in size
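K18 P301L tau (15 uM unlabeled/0.24 uM Alexa 594-labeled, final) + compound + heparin 20 uM final; 100 mM NaOAc pH 7; 6 hr 37 C; ThT 30 uM final added, 1 hr RT; FP ex 555/em 632 nm.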
RGS12 GoLoco inh – qHTS Assay for Inhibitors of RGS12 GoLoco Motif Activity (Red Fluorophore). Gai1:RGS12 GoLoco peptide FP, rhodamine, 10 min. Potency, µM (doses to about 61.6 µM), inactives show top-dose activity, negative = inhibition, hits mostly inhibitors. 230,000 compounds, 0.44% hits. AID 880, 2007; active = well fitted inhibition curve with a large enough effect, not every such curve was filed as active; inactive = no such curve, though single readings can be large or run the other way; note: nearly all actives have a fitted effect of over 30% in size
Target sequence (P63096 whole entry, looked up): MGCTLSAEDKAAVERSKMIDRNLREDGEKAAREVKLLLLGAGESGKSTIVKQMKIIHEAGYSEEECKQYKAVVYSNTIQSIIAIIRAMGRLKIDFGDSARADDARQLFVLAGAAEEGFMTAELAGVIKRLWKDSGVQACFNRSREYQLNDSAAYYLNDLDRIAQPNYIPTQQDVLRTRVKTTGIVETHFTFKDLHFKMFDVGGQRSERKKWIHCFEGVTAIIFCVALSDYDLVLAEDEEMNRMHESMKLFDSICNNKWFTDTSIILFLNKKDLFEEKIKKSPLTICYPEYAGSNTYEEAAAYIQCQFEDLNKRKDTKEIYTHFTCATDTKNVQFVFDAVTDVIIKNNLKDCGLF
TexasRed fluor – Total Fluorescence Counterscreen for Inhibitors of the Interaction of Thyroid Hormone Receptor and Steroid Receptor Coregulator 2; TRb/SRC2 Texas Red total fluorescence interference; Potency, µM (top dose mostly 106 µM), inactives show at the highest dose fluorescence change, negative = quenching; 280,000 compounds, 0.29% hits; AID 1479, 2009; active = well fitted curve in either direction with a large enough effect; inconclusive = small, poorly fitted or top-dose-only effect
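Human TRβ ligand-binding domain (0.6 uM) and Texas Red SRC2 peptide (20 nM) in Tris buffer with 1 uM T3 and 5% DMSO were incubated with pinned compound for 5 hr at ambient temperature. Total fluorescence was computed as S + 2P (555/632 nm).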
Tau fluor cs – Counterscreen qHTS for Inhibitors of Tau Fibril Formation, Fluorescence Polarization; tau K18 P301L (four-repeat tau fragment) Alexa594 fluorescence, heparin fibrillization; Potency, µM (top dose mostly 57.7 µM), inactives show at the top dose activity change, negative = decrease; 280,000 compounds, 0.93% hits; AID 1463, 2008; note: nearly all actives have a fitted effect of over 55% in size
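Human K18 P301L tau (15 uM unlabeled plus 0.24 uM Alexa 594-labeled, final) in 100 mM sodium acetate pH 7 was mixed with compound and 20 uM heparin and incubated 6 hr at 37 C.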
Active calls of the source: *; u = inconclusive; x = no result given; [ ] = remark or other dose. In the library only some 3.1% were active in any assay of this set; here they are far more common. Unless noted, calls come from the whole dose curve; as a rule, active = well fitted curve in the direction sought with a large enough effect; inconclusive = small, poorly fitted or top-dose-only effect, or another doubt; inactive = no such curve, though single readings can be large; an effect the other way counts as inactive or inconclusive. Unless noted, % is set by controls: 0 for no effect and ±100 for the full control effect; potency is the fitted concentration of half-maximal effect.

SMILES | TRb-SRC2 inh | Tau ThT inhib | Tau fibril FP | RGS12 GoLoco inh | TexasRed fluor | Tau fluor cs
O=C(Nc1ccc(F)cc1)C1=CC(=O)N2CCN=C2S1 | -1% | 18µM* | u | -5% | 0% | -14%
O=C(NC1CCCCC1)c1cc(Nc2ccccc2)nc2ccccc12 | -9% | -7% | u | x | -1% | u
CC1(C)CC(NC(=O)c2ccccc2C(=O)NC2CC(C)(C)NC(C)(C)C2)CC(C)(C)N1 | 5% | -9% | -5% | 3% | 1% | -6%
Cc1ccc2scc(N3CCN(c4ccc(F)cc4)CC3)c(=O)c2c1 | 7% | 8.9µM* | -6% | x | 3% | -22%
Cc1ccc(CNC(=O)Cn2c(=O)n(-c3ccccc3)c(=O)c3c2c2cc(C)ccc2n3C)cc1 | 1% | 6% | -5% | x | 2% | 4%
O=C1Nc2ccccc2/C1=N\N=C\c1ccc(O)c(O)c1 | 3% | 4.5µM* | -3% | 13% | -9% | u
CNc1sc(C(=O)c2cccs2)c(N)c1-c1nc2ccccc2s1 | -1% | 7.9µM* | 32µM* | 46% | -1% | 11µM*[quencher]
O=C(Nc1nnc(S(=O)(=O)N2CCCCC2)s1)c1ccc(Cl)cc1 | -4% | 2µM* | 4% | x | u | -27%
CCOc1ccc(S(=O)(=O)NCC(c2cccs2)S(=O)(=O)c2ccc(C)cc2)cc1 (centres undefined) | -5% | -6% | u | x | -1% | -30%
O=[N+]([O-])c1cccc(/C=N\N=C2c3ccccc3-c3ccccc32)c1O | -5% | 5µM* | 8% | 157% | u | u
Cc1ccc(N2CC(C(=O)Nc3nnc(SCC(=O)Nc4nc(C)cs4)s3)CC2=O)cc1 (centres undefined) | -3%[53 µM] | 9% | 2% | 16% | -1%[53 µM] | 1%
O=C(N/N=C/c1ccc(N2CCOCC2)o1)c1cccc([N+](=O)[O-])c1 | -4% | 8.9µM* | u | -22% | 9% | -20%
CN(C)c1ccc(NC(=O)c2ccc3nsnc3c2)cc1 | -9% | 7.9µM* | 5% | 13µM* | -6% | -30%
Cc1cc(C)cc(Oc2cc(NC(=O)c3cn(C)nc3C)cc([N+](=O)[O-])c2)c1 | -3% | 5% | u | 7% | -3% | 2.5µM*[quencher]
O=C(NC(=S)Nc1ccc(N2CCOCC2)c(Cl)c1)c1cccs1 | 11% | -18% | -3% | 17% | -3% | -30%
Cc1[nH]c2ccccc2c1/C=N/Nc1ccc([N+](=O)[O-])cc1 | -2% | 0% | 4% | x | -6% | -1%
CCOc1ccc(CNc2ccc(N3CCCC3)cc2)cc1 | -19% | 7.1µM* | u | -14% | 22% | u
O=C(Nc1ccc(F)cc1F)Nc1csc2ccccc12 | -6% | u | 6% | 31% | -2% | 11µM*[quencher]
Cc1ccc2sc(NNC(=O)c3cc(-c4cccs4)nc4ccccc34)nc2c1C | 5% | u | 9% | 10% | -2% | u
CC(OC(=O)C1=COCCO1)C(=O)Nc1cccc(S(=O)(=O)N2CCOCC2)c1 (centres undefined) | -3% | -3% | u | -3% | 0% | -4%
CCNc1ccc(Br)cc(C(=O)/C=C/c2ccc(Cl)cc2)c1=O | -8% | 14µM* | u | 32% | -7% | u
CC(=O)Nc1sc(NC(=O)c2ccc(Cl)cc2)nc1-c1cccs1 | -4% | u | 0% | 3% | 1% | -25%
Cc1csc2c(=O)sc(NC(=O)c3cccs3)nc12 | -9% | x | -8% | 11% | 0% | u
Cc1ccc(C)c(OCC(=O)Nc2ccc(S(=O)(=O)Nc3ccccn3)cc2)c1C | 9% | -6% | 4% | 4% | -6% | -17%
Cc1ccc(N2C(=O)CS/C2=C(\C(Cl)=C(Cl)Cl)[N+](=O)[O-])cc1 | 23% | 25µM* | u | 241% | 7% | u
SMILES | TRb-SRC2 inh | Tau ThT inhib | Tau fibril FP | RGS12 GoLoco inh | TexasRed fluor | Tau fluor cs
Oc1ccc(Br)cc1-c1nc2cnccn2c1NC1CCCC1 | 0% | u | u | 1% | -5% | 13µM*[quencher]
N#C/C(=C\c1coc2ccccc2c1=O)C(N)=S | 7% | -14% | -7% | -16% | -2% | -10%
[N-]=[N+]=NC[C@@H]1O[C@@H](n2cnc3c(N)ncnc32)[C@@H]2O[C@@H]21 | x | x | x | 2%[14.2 µM] | x | x
O=C(Nn1c(O)c(C=C2N=c3ccccc3=N2)sc1=S)c1ccc(Cl)cc1 | 2% | 11µM* | u | 11% | 0% | 7.9µM*[quencher]
CC(=O)N/C(=C/c1ccc2c(c1)OCO2)C(=O)NCCO | 1% | -12% | -6% | 10% | 0% | -6%
Cc1[nH]c2ccccc2c1/C=N/NC(=O)c1cccc(F)c1 | 4% | u | u | 19% | -8% | -26%
Brc1ccc(C2Nc3cccc4cccc(c34)N2)o1 | 24% | u | u | -27% | 2.8µM*[quencher] | u
O=C(Nc1ccc(Cl)cc1)Nc1nc(-c2sccc2Br)cs1 | 0% | u | u | 11% | 1% | u
Cc1cc(NC(=O)Cn2c(=O)nc(-c3ccccc3F)c3cc(Cl)ccc32)ccc1Br | -26%[53 µM] | 7% | -16% | x | 0.035µM*[quencher] | u
CC(=O)c1ccc(N=Nc2ccc(C)cc2)cc1 | -2% | 4.5µM* | 3% | -1% | -2% | -25%
O=C(Nc1ccc(F)c(Cl)c1)Nc1csc2ccccc12 | -3% | x | u | 7% | -4% | 7.9µM*[quencher]
COCCn1c(=O)cnc2cnc(Nc3ccccc3)nc21 | x | x | x | 16% | x | x
CCCCOC(=O)/C(C#N)=C\c1ccc(-c2ccc(Cl)cc2)o1 | -3% | 11% | -5% | x | 0% | -7%
Nc1ccccc1SCC(=O)Nc1nccs1 | 3% | -3% | 3% | -30% | -6% | 0%
N#C/C(=C\c1ccc(Sc2nc3ccccc3[nH]2)o1)c1ccccc1 | -3% | u | -11% | 11% | 2% | u

Screens as filed in PubChem.
